Data: PubChem BioAssay (NCATS)
Where “and” joins values, the source holds several entries; their conditions need not be identical. Equal values may be shown once. Records with an inconclusive call do not appear. Unmarked numbers belong to inactive results. Calls of active or inactive are those of the source. The call rests on the fitted dose curve; in most records, active means well fitted curve in the direction sought with a large enough effect; inconclusive means small, poorly fitted or top-dose-only effect, or another doubt; inactive means no such curve, though single readings can be large; an effect the other way counts as inactive or inconclusive.

Experiments:
[1] = molecular target: Cellular tumor antigen p53 (Homo sapiens) (UniProt P04637); test: Primary qHTS for small molecule compounds that upregulate eGFP-tagged delta133p53alpha (in N-terminal) cells. (AID 2060322); settings: NCI-H358 eGFP-delta133p53alpha fluorescence, 24 h; activation: active compounds read high; further: nearly all actives have a fitted effect of over 75% in size; further: potency means the concentration at half of the fitted maximal effect;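 on activation: cells pre-induced with doxycycline then dosed without doxycycline; series mostly up to about 56 µM; 0% = DMSO vehicle and 100% = reference activator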
Procedure, shortened: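 NCI-H358 cells pre-induced 24 h with 10 ng/ml doxycycline for eGFP-delta133p53alpha, plated dox-free and exposed 24 h at 37C to titrated compounds. Fixed, Hoechst-stained; gated GFP peak intensity by laser scanning cytometry, normalized to DMSO (0%) and 57.5 uM 5-azacytidine (100%).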

[2] = molecular target: Aldehyde dehydrogenase, mitochondrial (Homo sapiens) (UniProt P05091); test: qHTS for Inhibitors of the Aldehyde Dehydrogenase Family (ALDH2) Primary screen (AID 2061308);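 further: plate controls were vehicle for no effect and reference inhibitor for full effect; nearly all actives have a fitted effect of over 55% in size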
[3] = molecular target: Retinaldehyde dehydrogenase 3 (Homo sapiens) (UniProt P47895); test: qHTS for Inhibitors of the Aldehyde Dehydrogenase Family (ALDH1A3) Primary screen (AID 2061315);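 further: plate controls were DMSO vehicle for no effect and reference inhibitor for full effect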
[4] = BET inhibitor-based combinations targeting novel dependencies in MECOM-rearranged (r) AML: SET-2 cell line (AID 2202231); settings: SET-2 AML cells viability, CellTiter-Glo luminescence, 48 h; viability: active compounds read low, concentration not given here; further: nearly all actives have a fitted effect of over 35% in size; further: potency means the concentration at half of the fitted maximal effect;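 on viability: plate controls were DMSO treated cells for no effect and wells without cells for full effect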
Procedure, shortened: (§1)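 Luminescent ATP readout (CellTiter-Glo) after 48 hr drug exposure gives viability. Curves span 11 concentrations and are normalized to DMSO and empty wells. Activity is reported as area under the curve and its Z-transform within each cell line.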

[5] = BET inhibitor-based combinations targeting novel dependencies in MECOM-rearranged (r) AML: OCI-AML3 cell line (AID 2202232); settings: Potency: OCI-AML3 viability; further: nearly all actives have a fitted effect of over 35% in size; further: potency means the concentration at half of the fitted maximal effect;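 on viability (% of control): series mostly up to about 46 µM; plate controls were DMSO vehicle wells for no effect and wells without cells for full effect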
Procedure, shortened: as §1

[6] = BET inhibitor-based combinations targeting novel dependencies in MECOM-rearranged (r) AML: HNT-34 cell line (AID 2202234); further: nearly all actives have a fitted effect of over 35% in size; further: potency means the concentration at half of the fitted maximal effect;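 on viability (% of control): plate controls were vehicle wells for no effect and cell-free wells for full effect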
Procedure, shortened: (§2)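 Luminescent ATP readout (CellTiter-Glo, 15 min at room temperature) after 48 hr drug exposure gave viability. Dose-response curves, normalized to DMSO and empty-well controls, were summarized as area under the curve and its mean-centred Z-score.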

[7] = BET inhibitor-based combinations targeting novel dependencies in MECOM-rearranged (r) AML: AML-191 cell line (AID 2202236; further: nearly all actives have a fitted effect of over 35% in size; further: potency means the concentration at half of the fitted maximal effect;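 on viability (% of control): plate controls were vehicle wells for no effect and wells without cells for full effect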)
Procedure, shortened: as §1

[8] = BET inhibitor-based combinations targeting novel dependencies in MECOM-rearranged (r) AML: AML-194 cell line (AID 2202237; further: nearly all actives have a fitted effect of over 40% in size; further: potency means the concentration at half of the fitted maximal effect;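 on viability (% of control): plate controls were vehicle wells for no effect and wells without cells for full effect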)
Procedure, shortened: as §1

[9] = BET inhibitor-based combinations targeting novel dependencies in MECOM-rearranged (r) AML: UCSD-AML1 cell line (AID 2202235); further: nearly all actives have a fitted effect of over 40% in size; further: potency means the concentration at half of the fitted maximal effect;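 on viability (% of control): series mostly up to about 46 µM; plate controls were DMSO vehicle wells for no effect and blank wells for full effect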
Procedure, shortened: as §2

[10] = BET inhibitor-based combinations targeting novel dependencies in MECOM-rearranged (r) AML: MV-4-11 cell line (AID 2202233); further: nearly all actives have a fitted effect of over 45% in size; further: potency means the concentration at half of the fitted maximal effect
Procedure, shortened: as §2

Chain of Cellular tumor antigen p53 (Homo sapiens) (P04637 whole entry, looked up): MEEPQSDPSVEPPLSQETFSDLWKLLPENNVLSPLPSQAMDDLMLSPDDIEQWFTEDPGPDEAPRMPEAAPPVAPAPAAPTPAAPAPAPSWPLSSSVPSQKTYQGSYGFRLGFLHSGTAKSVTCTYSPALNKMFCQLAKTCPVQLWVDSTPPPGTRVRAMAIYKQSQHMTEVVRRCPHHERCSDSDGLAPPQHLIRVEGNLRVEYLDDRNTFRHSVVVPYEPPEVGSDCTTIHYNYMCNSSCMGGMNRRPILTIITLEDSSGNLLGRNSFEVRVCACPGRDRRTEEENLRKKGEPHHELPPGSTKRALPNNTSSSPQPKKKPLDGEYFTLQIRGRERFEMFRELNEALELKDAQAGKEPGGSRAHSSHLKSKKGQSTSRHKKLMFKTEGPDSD

Compound	activation [1]	Potency [2]	Potency [3]	Potency [4]	Potency [5]	Potency [6]	Potency [7]	Potency [8]	Potency [9]	viability [4] [%]	Potency [1]	viability (% of control) [5]	viability (% of control) [6]	Potency [10]
C[C@@H](NCCCc1cccc(C(F)(F)F)c1)c1cccc2ccccc12	1.97%	inactive	inactive	23500 nM (active)	16600 nM (active)	26300 nM (active)	23500 nM (active)	26300 nM (active)	–	–	–	–	–	–
CN1CCN(c2ccc(OC(F)(F)F)c(Nc3ncc4c(n3)-c3c(c(C(N)=O)nn3CCO)CC4)c2)CC1	85.7%	inactive	inactive	186 nM (active)	59 nM (active)	–	132 nM (active)	332 nM (active)	118 nM (active)	–	–	–	–	–
CNC(=O)c1ccc2cc(C3(O)CCn4cncc43)ccc2c1 (stereo unspecified)	-1.49% and -0.893%	inactive	inactive	–	inactive	inactive	–	inactive	inactive	115	–	–	–	–
CC1CCC(n2c3cnccc3c3cnc(Nc4ccc5c(n4)CCN(C(=O)CO)C5)nc32)CC1 (stereo unspecified)	–	inactive	inactive	–	–	–	–	1210 nM (active)	–	105	23900 nM (active)	86.5% [at 8.46 µM]	92.3% [at 8.46 µM]	–
CCOc1cc(C(=O)Nc2ccc(Cl)c(-c3nc4ccccc4[nH]3)c2)cc(OCC)c1OCC	1.25% and 5.73%	inactive	inactive	18600 nM (active)	–	14800 nM (active)	–	–	–	–	–	–	–	16600 nM (active)
FC(F)(F)c1ccc(/C=C/c2nc(COc3ccc(CCCCn4ccnn4)cc3)co2)cc1	18.8%	inactive	inactive	74.2 nM (active)	372 nM (active)	inactive	–	inactive	inactive	–	–	–	–	–
CN1C(=O)C(Cc2c[nH]c3ccccc23)NC1=S (stereo unspecified)	23.7%	inactive	inactive	–	inactive	inactive	inactive	inactive	–	99.6	–	–	–	–
CN1CCN(c2ccc(-c3cccc(CN4CCOCC4)c3)cc2NC(=O)c2c[nH]c(=O)cc2C(F)(F)F)CC1	-14.5%	inactive	inactive	–	–	inactive	inactive	inactive	inactive	120	–	–	–	12900 nM (active)
COc1ccc(C(=O)C2CCN(CC(=O)N(Cc3nc4c(c(=O)[nH]3)COCC4)CC3CC3)CC2)cc1	25.7%	inactive	inactive	–	–	inactive	–	inactive	inactive	110	–	–	–	inactive
CN(C)C/C=C/C(=O)Nc1cccc(C(=O)Nc2cccc(Nc3ncc(Cl)c(-c4c[nH]c5ccccc45)n3)c2)c1	–	inactive	inactive	1050 nM (active)	–	235 nM (active)	468 nM (active)	525 nM (active)	209 nM (active)	–	239 nM (active)	–	–	3.3 nM (active)
COc1cc2ncnc(Oc3cccc(NC(=O)Nc4cc(C(C)(C)C(F)(F)F)on4)c3)c2cc1OC	–	inactive	inactive	–	–	209 nM (active)	–	inactive	–	104	23900 nM (active)	–	–	662 nM (active)
O=C1CCCC2=C1C(c1[nH]ncc1Cl)N=C(Nc1nc3ccccc3o1)N2 (stereo unspecified)	-17.4% and 19.7%	inactive	inactive	–	–	–	16600 nM (active)	inactive	–	78.9	–	–	–	10500 nM (active)
Cc1cc(Nc2cc(CN3CCOCC3)c3nc(C)c(Cc4ccc(Cl)cc4F)n3n2)n[nH]1	–	inactive	inactive	2630 nM (active)	–	–	–	1480 nM (active)	2350 nM (active)	–	27300 nM (active)	–	–	235 nM (active)
CNc1nc(Nc2cnn([C@H]3CCN(C4COC4)C[C@@H]3F)c2Cl)ncc1C(F)(F)F	-10.7% and -17.9%	inactive	inactive	–	–	–	–	inactive	–	94.3	–	–	–	1320 nM (active)
